Source: PubChem BioAssay (National Center for Advancing Translational Sciences (NCATS))
MARV entry inh – Marburg virus entry inhibition. Marburg virus pseudotyped entry inhibition, cell reporter. Potency, µM (series often up to 37.8 µM), without a hit: at the top dose activity change, negative = inhibition, usual class: inhibitors. 300,000 tested, 1.8% active; calls by dose curve; tested in HEK293 cells
Sm TGR block – inhibitors of Schistosoma mansoni thioredoxin glutathione reductase; purified TGR, DTNB reduction, TNB absorbance 405 nm; Potency, µM (titrated, usually from 114 µM), for the others: at the top dose activity change, negative = inhibition, actives largely listed as inhibitors; 360,000 tested, 3% active; active means well fitted inhibition curve with a large enough effect; inconclusive means small, poorly fitted or top-dose-only effect; inactive means no such curve, though single readings can be large or run the other way; further: nearly all actives have a fitted effect of over 60% in size
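TGR 20 nM + NADPH 100 uM (dispensed conc.), cpd preinc 15 min RT; start with NADPH (500 uM addition) then DTNB (15 mM addition). Kinetic TNB absorbance, 405 nm filter. Four-parameter Hill fit across titration.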
Vaccinia Venus – vaccinia inhibition (Venus reporter); Vaccinia virus Venus reporter expression, fluorescence; Potency, µM (doses to about 36.5 µM), without a hit: top-dose activity change, negative = inhibition, usual class: inhibitors; 330,000 tested, 0.46% active; AID 720580; calls by dose curve; tested in A549 cells; further: nearly all actives have a fitted effect of over 30% in size
Lassa entry inh – Lassa virus entry inhibition | Lassa virus pseudotype entry inhibition, cell reporter | Potency, µM (highest dose often 37.9 µM), without a hit: at the highest dose activity change, negative = inhibition, usual class: inhibitors | 300,000 tested, 1.2% active; calls by dose curve; tested in HEK293 cells; further: nearly all actives have a fitted effect of over 50% in size
FMDV inh – foot and mouth disease virus antiviral activity. FMDV antiviral cell-based qHTS. Potency, µM (top dose mostly 57.9 µM), without a hit: at the top dose activity change, negative = inhibition, hits mostly inhibitors. 410,000 tested, 1.2% active. AID 1159524; calls by dose curve; tested in HEK293T cells; further: read-out not given here; nearly all actives have a fitted effect of over 45% in size
VACV mCherry inh – vaccinia inhibition (mCherry reporter) | Potency, µM (top dose mostly 36.5 µM), inactives show top-dose activity change, negative = inhibition, actives largely listed as inhibitors | Vaccinia virus mCherry reporter infection, fluorescence | 310,000 tested, 0.63% active | AID 720579; calls by dose curve; tested in A549 cells; further: nearly all actives have a fitted effect of over 35% in size
Active calls of the source: *; i = inactive; ? = inconclusive; . = not tested or not shown; ! = not active in a repeat; [ ] = another dose, or the depositor's remark. An excerpt weighted towards active compounds, which were near 5.4% of everything screened. On the % scale 0 is the no-effect control and ±100 the full control effect; potency means the concentration at half of the fitted maximal effect.

SMILES	MARV entry inh	Sm TGR block	Vaccinia Venus	Lassa entry inh	FMDV inh	VACV mCherry inh
CC1=C[C@@H]2c3cccc4[nH]cc(c34)C[C@H]2N(C)C1	-8%[46.1 µM]	2.2µM*	6%	-13%	-5%	?
COc1ccc(S(=O)(=O)N/N=C(/C)c2ccc(Cl)cc2)cc1	-23%	1%	.	-10%	92%	.
O=C(N/N=C\c1coc2ccccc2c1=O)c1ccco1	-6%[14.2 µM]	28µM*	-2%	9%	7%	0%
COc1cccc(C2C=C(c3ccc(C)c(C)c3)Nc3nnnn32)c1OC (stereo unspecified)	.	-17%	-2%	?	30%	-12%
CCN(CC)CCN(C(=O)C1=COCCO1)c1nc2cc(C)cc(C)c2s1	11µM*	5%	-22%	-14%	?	i
Cc1cccnc1-c1cccc2c1OC(CNC(=O)Cc1c(C)noc1C)C2 (stereo unspecified)	.	.	0%	.	-7%	-10%
O=C(C1=C[C@H](c2ccc(C(F)(F)F)cc2)C[C@H](OCCCCO)O1)N1CCN(Cc2ccccc2)CC1	.	35µM*	-19%	.	-19%	i
CN1N/C(=C\c2ccccc2)N=C2C(=O)N(C)C(=O)N=C21	.	.	8.9µM*	.	.	7.9µM*
Cc1ccnc2c(N)cccc12	.	.	0%	.	.	-8%
Cc1ccc(NCC(=O)c2ccc([N+](=O)[O-])cc2)cc1	?	16µM*	46%	-1%	68%	0%
Fc1cccc(Cc2noc(CN3CCCN(C4Cc5ccccc5C4)CC3)n2)c1	11µM*	?	2%	7%[46.1 µM]	7%	-47%
COc1ccc(C[C@H](N)C(=O)N[C@H]2[C@@H](O)[C@H](n3cnc4c(N(C)C)ncnc43)O[C@@H]2CO)cc1	.	-2%	1.6µM*	.	?	1.3µM*
CCOC(=O)c1cccc(NC(=O)CSc2nc3cccnc3n2C)c1	?	-22%	?	?	18µM*	?
CN(C)S(=O)(=O)c1ccc2c(c1)N(CC(=O)N1CCN(c3ccccc3F)CC1)CCS2	.	-3%	-2%	-17%[46.1 µM]	-20%	-9%
Cc1cc(C)n(CCC(=O)N/N=C/c2ccc(O)cc2O)n1	13µM*	1%	?	?	0%	20µM*
CN(Cc1ccccn1)C(=O)CC1C(=O)NCCN1Cc1cccc(Oc2ccccc2)c1 (stereo unspecified)	?	50µM*	-10%	?	-9%	i
O=C(NC(=S)Nc1ccc(CN2CCCCC2)cc1)c1cccc(OCc2ccccc2)c1	?	-34%	-14%	2%	-19%	-13%
CCOc1ccc(NC(=O)CSc2oc(-c3ccco3)nc2S(=O)(=O)c2ccc(Cl)cc2)cc1	7%[46.1 µM]	?	-7%	0%[46.1 µM]	?	-18%
NC1(c2ccc(-c3nc4ccn5c(=O)[nH]nc5c4cc3-c3ccccc3)cc2)CCC1	.	.	10µM*	.	.	7.9µM*
COc1ccc(C(=O)CC(=O)C(=O)Nc2ccc(C)cc2Cl)cc1	?	?	-5%	?	-17%	i
Cc1c(C(=O)N2CCCCC2)sc2ncnc(NCCc3ccccn3)c12	.	.	-20%	.	-18%	-20%
O=C(Nc1ccc(OCc2cc(=O)n3c4c(sc3n2)CCCC4)cc1)c1ccccc1	3%[46.1 µM]	3%	?	1%[46.1 µM]	-4%	1%
Oc1ccc(CCNc2c3ccccc3nc3ccccc23)cc1O	10µM*	0%	?	?	-15%	?
Cc1cc(Cn2nnnc2-c2ccncc2)cc(C)c1O	?	2.5µM*	-21%	?	-15%	-11%
COc1cccc(NC(=O)COC(=O)c2c3c(nc4ccccc24)CCC(C)C3)c1 (stereo unspecified)	7.3µM*	-14%	.	18µM*	32µM*	.
SMILES	MARV entry inh	Sm TGR block	Vaccinia Venus	Lassa entry inh	FMDV inh	VACV mCherry inh
Cc1nn(Cc2ccccc2)c(C)c1C(=O)OCC(=O)c1cc(C)n(CC(F)(F)F)c1C	?	5%	?	1.8µM*	0%	?
Cc1nn(Cc2ccc(Cl)cc2Cl)c(Cl)c1C(=O)NC1CCCc2ccccc21 (stereo unspecified)	6%	-3%	-9%	5%	20µM*	i
COc1ccc(C2=Nn3c(nc4sc(C(=O)Nc5cccc(C)c5)c(C)c4c3=O)SC2)cc1	-13%[46.1 µM]	2%	3%	9%[46.1 µM]	-23%	-9%
Cc1ccc(-c2nn(CCC#N)cc2C=C(C#N)C#N)cc1	4%	8.9µM*	-15%	19%	.	-6%
Clc1ccc2c(SCC3CO3)c3ccccc3nc2c1 (stereo unspecified)	?	.	?	20µM*	?	i
Cc1ccc(-n2cc(-c3ccccc3)c3c(=O)[nH]cnc32)cc1	-28%	-9%	-24%	15µM*	7%	?
CC(=O)Nc1ccc(C(=O)CSc2nnc3cc(C)c4ccccc4n23)cc1	4%[46.1 µM]	0%	-1%	10%[46.1 µM]	-15%	-9%
O=C(NCc1ccc(Cl)cc1)C(=O)NCC(c1ccco1)S(=O)(=O)c1cccs1 (stereo unspecified)	.	40µM*	-17%	-15%[46.1 µM]	-9%	-16%
COc1ccc(N2C(=O)N3[C@H](c4ccccc4)[C@@H](C)C[C@H]4c5ccccc5C[C@]43C2=O)cc1	2%[14.2 µM]	.	.	.	.	.
Cc1ccccc1C(=O)N1CCc2c(cnc(C)c2CNC(=O)CN2CCCCC2)C1	.	.	-4%	.	-20%	-19%
O=C(O)c1ccc2c(c1)C(=O)/C(=C\c1ccco1)C2=O	.	7.1µM*	.	.	-17%	.
CN(C)CCCN1c2ccccc2Sc2ccccc21	18µM*	-2%	-24%	?	?	?
CCS(=O)(=O)Nc1ccc(C2=NN(C(=O)c3ccco3)C(c3ccc(C)cc3)C2)cc1 (stereo unspecified)	?	0%	.	16µM*	?	.
C/C=C(\CS(=O)(=O)c1ccccc1)S(=O)(=O)c1ccccc1	-30%	35µM*	-5%	-5%	-10%	i
Cc1ncc(CO)c2c1Oc1nc(-c3ccccc3)nc(SCC(=O)N3CCCCC3)c1C2	?	32µM*!	-4%	?	-28%	-14%
CC(C)c1ccc(N2C(=O)NC(=O)/C(=C\c3cnc(-c4ccccc4)nc3)C2=O)cc1	41%	11µM*	-11%	23%	-11%	-19%
Cc1cccc(N2CCN(Cc3nc(-c4cccc(Cl)c4)oc3C)CC2)n1	7.1µM*	-9%[57.1 µM]	12%	-21%	-1%	-9%
CCCn1c(SCc2nc(-c3ccccc3OCC)no2)nnc1-c1ccc(Cl)cc1	-16%[46.1 µM]	-12%	-17%	?	-14%	-12%
CN(C)c1ccc(C(CNC(=O)c2ccc(C(C)(C)C)cc2)N2CCOCC2)cc1 (stereo unspecified)	.	-1%	-2%	?	-8%	-12%
